For ten compounds, outcome and AC50 results are on record in PubChem BioAssay (EPA / NIEHS).

Where “and” joins values, the source holds several entries; their conditions need not be identical. Equal values may be shown once. Inconclusive results are not listed. A structure can be active in one record and inactive in another. Calls of active or inactive are those of the source. The calls were made as follows, unless noted: active = hit-call score of the fitted dose curve at least 0.9, where 1 is the maximum; inactive = score below 0.9.

Read-out in experiment [1]: CD69, CD69 (gene 969)
The experiment is described as follows: BSK_LPS_CD69: BioMAP Diversity Plus: LPS Assay for CD69 Biomarker Activity (AID 2284303). The note with it: primary human HUVEC with PBMC. The gist of the method: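 Human umbilical vein endothelial cells co-cultured with PBMC under LPS stimulation, chemical exposure 24 h; cell-surface CD69 measured by ELISA and fitted in the positive direction versus DMSO.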

The nature of experiment [2]: VALA_TUBIPS_Agonist_TubuleLength: VALA Sciences human iPS-derived Endothelial Tubule Formation (TUBIPS) Agonism Assay (AID 2284311; active = hit-call score of the fitted dose curve at least 0.9, where 1 is the maximum). The gist of the method: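 Human iPS-derived endothelial cells were exposed to compound for 72 h. Tubule formation was imaged by high-content fluorescence and scored as gain of signal relative to DMSO vehicle (agonist mode).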
Experiment [3] in a line: VALA_TUBIPS_Antagonist_TubuleLength: VALA Sciences human iPS-derived Endothelial Tubule Formation (TUBIPS) Antagonist Assay (AID 2284313; active = hit-call score of the fitted dose curve at least 0.9, where 1 is the maximum). In a few lines:
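Cells grown 3 days with 10 ng/ml VEGF, then exposed to compounds in VEGF medium for another 3 days. After fixation, nuclear stain and CD31 immunofluorescence imaging gave mean total tubule length against 0.1% DMSO; suramin (100 uM) inhibition control.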

The nature of experiment [4]: VALA_MIGHUV2_Bcatenin: VALA Sciences human Umbilical Vein Endothelial Cell Migration (MIGHUV) Assay, Nuclear Translocation of beta-Catenin after Recovery (AID 2284315; active = hit-call score of the fitted dose curve at least 0.9, where 1 is the maximum). The gist of the method: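 HUVEC (4000 cells/well) scratch-wounded, dosed within 30 min over 6 concentrations in triplicate, recovered 24 h. After fixation, Hoechst and anti-beta-catenin immunofluorescence imaged for nuclear CTNB. Gain of signal versus 0.1% DMSO.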

Experiment [5] in a line: VALA_MIGHUV2_WoundArea: VALA Sciences human Umbilical Vein Endothelial Cell Migration (MIGHUV) Assay, Area of Scratch Wound after Recovery (AID 2284316; active = hit-call score of the fitted dose curve at least 0.9, where 1 is the maximum). In a few lines:
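HUVEC seeded at 9000 cells/well, scratched after 24 h; test chemical added within 30 min, 6-point concentration response in triplicate (0.1% DMSO vehicle). After 24 h wound recovery, cells fixed and Hoechst-stained nuclei in wound area imaged; Cytochalasin D reference control.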

In experiment [6] the test system is IYD (gene 389434). The experiment is described as follows: CCTE_GLTED_hIYD: CCTE's human Iodotyrosine Deiodinase (xIYD) Inhibition Assay, Great Lakes Toxicology and Ecology Division (GLTED) Lab (AID 2284317; active = hit-call score of the fitted dose curve at least 0.9, where 1 is the maximum;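 also: cell-free human IYD enzyme made in baculovirus insect cells; iodide freed from monoiodotyrosine measured by cerium arsenite color change at 420 nm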). The gist of the method:
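Human IYD expressed in a baculovirus-insect cell system was incubated 3 h with monoiodotyrosine and test chemical. Released iodide, separated on Dowex columns, was quantified by the Sandell-Kolthoff reaction at 420 nm; plates were normalized to MNT and DMSO/NaOH controls.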

The nature of experiment [7]: IUF_NPC2a_radial_glia_migration_120hr: Leibniz Research Institute for Environmental Medicine (IUF) 120-hour Neural Progenitor Cell Migration Assay for Radial Glia Migration (NPC2a) (AID 2284298). In a few lines:
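Migration distance in um, sphere core edge to migration-area edge, derived by nuclei-density algorithm from Hoechst images after 120 h compound exposure. Primary hNPC spheres differentiated on poly-D-lysine/laminin in N2 medium, 37C; medium half-replaced day 3.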

Experiment [8] in a line: IUF_NPC2a_radial_glia_migration_72hr: Leibniz Research Institute for Environmental Medicine (IUF) 72-hour Neural Progenitor Cell Migration Assay for Radial Glia Migration (NPC2a) (AID 2284299). The gist of the method: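 Human fetal cortex (GW 16-19) neural progenitor spheres, 0.3 mm, plated on poly-D-lysine/laminin in N2 differentiation medium with compound from day 0. Radial glia migration distance (um, sphere core edge to migration edge) measured manually in four directions on 72 h brightfield images; well mean used.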

A short description of experiment [9]: IUF_NPC2b_neuronal_migration_120hr: Leibniz Research Institute for Environmental Medicine (IUF) 120-hour Neural Progenitor Cell Migration Assay for Neuron Migration (NPC2b) (AID 2284300). In a few lines: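 TUBB3-positive neurons are imaged after 120 h of differentiation, and their mean distance from the sphere edge is normalised to radial glia migration. Single 0.3 mm fetal hNPC spheres on poly-D-lysine/laminin received 7 compound concentrations, ≤0.1% DMSO, refreshed at day 3.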

The nature of experiment [10]: IUF_NPC3_neuronal_differentiation_120hr: Leibniz Research Institute for Environmental Medicine (IUF) 120-hour Neuronal Differentiation Assay (NPC3) (AID 2284301). In a few lines: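 Single 0.3 mm neurospheres from human fetal cortex were plated in differentiation medium containing test compound. Medium was half-replaced on day 3. After 120 h cells were fixed, immunostained and imaged, and neuronal fraction was scored against DMSO control.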

A short description of experiment [11]: IUF_NPC4_neurite_length_120hr: Leibniz Research Institute for Environmental Medicine (IUF) 120-hour Neuronal Morphology Assay for Neurite Length (NPC4) (AID 2284302). The gist of the method: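 Read-out is mean neurite length in µm of TUBB3-positive neurons, skeletonized from high-content fluorescence images after 120 h. Single 0.3 mm primary human neural progenitor spheres differentiated on poly-D-lysine/laminin under continuous compound exposure; DMSO was baseline.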

The nature of experiment [12]: IUF_NPC5_oligodendrocyte_differentiation_120hr: Leibniz Research Institute for Environmental Medicine (IUF) 120-hour Oligodendrocyte Differentiation Assay (NPC5) (AID 2284304; active = hit-call score of the fitted dose curve at least 0.9, where 1 is the maximum;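 also: primary human fetal neural progenitor spheres plated to migrate and differentiate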). The gist of the method:
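Oligodendrocyte differentiation scored as O4-positive cells, found by CNN image analysis, as percent of Hoechst-stained nuclei in the migration area. Scoring followed 5 days of exposure of plated hNPC neurospheres differentiating in DMEM/F12 N2 medium at 37C, with compound refreshed at day 3.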

A short description of experiment [13]: IUF_NPC4_neurite_area_120hr: Leibniz Research Institute for Environmental Medicine (IUF) 120-hour Neuronal Morphology Assay for Neurite Area (NPC4) (AID 2284305; active = hit-call score of the fitted dose curve at least 0.9, where 1 is the maximum). The gist of the method: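 Neurite area is read out as the mean pixel area, excluding nuclei, of skeletonized TUBB3-positive neurons imaged after 120 h. Primary human neural progenitor spheres differentiated on poly-D-lysine/laminin with compound present from day 0. Activity was referenced to DMSO controls.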

Experiment [14] is described as follows: IUF_NPC2-5_cytotoxicity_72hr: Cytotoxicity Assessment at 72 hours in the Leibniz Research Institute for Environmental Medicine (IUF) Neural Progenitor Cell Migration and Differentiation Assay for Cytotoxicity (NPC2-5) (AID 2284306; active = hit-call score of the fitted dose curve at least 0.9, where 1 is the maximum;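 also: LDH release into supernatant measured by resorufin fluorescence marking membrane damage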). The gist of the method: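 Membrane integrity loss was scored from fluorescence (RFU) of resorufin generated by LDH in culture supernatant, 72 h after dosing. Differentiating human progenitor spheres received seven serial compound concentrations alongside a solvent control.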

Experiment [15] in a line: IUF_NPC2-5_cytotoxicity_120hr: Cytotoxicity Assessment at 120 hours in the Leibniz Research Institute for Environmental Medicine (IUF) Neural Progenitor Cell Migration and Differentiation Assay (NPC2-5) (AID 2284307; active = hit-call score of the fitted dose curve at least 0.9, where 1 is the maximum;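 as to AC50: LDH released into supernatant as membrane damage marker via resorufin fluorescence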). The gist of the method:
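Membrane-integrity loss measured as LDH activity in medium supernatant via resazurin-to-resorufin fluorescence after 120 h exposure. hNPC spheres from GW 16-19 fetal cortex differentiated on poly-D-lysine/laminin, 37C, medium half-refreshed day 3; seven concentrations, DMSO max 0.1%.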

A short description of experiment [16]: IUF_NPC2-5_cell_number_120hr: Cell Number Assessment at 120 hours in the Leibniz Research Institute for Environmental Medicine (IUF) Neural Progenitor Cell Migration and Differentiation Assay (NPC2-5) (AID 2284308).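 Also: count of Hoechst-stained nuclei in migration zone around plated human neural progenitor spheres.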 In a few lines: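 Counting of all Hoechst-stained nuclei in the migration area at 120 h, versus DMSO control. Primary hNPC spheres differentiated on poly-D-lysine/laminin in N2 medium at 37C, dosed from day 0 (7 concentrations, DMSO ≤0.1%), half-refed day 3.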

Experiment [17] can be described thus: IUF_NPC2-5_viability_120hr: Viability Assessment at 120 hours in the Leibniz Research Institute for Environmental Medicine (IUF) Neural Progenitor Cell Migration and Differentiation Assay (NPC2-5) (AID 2284312). The gist of the method: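 Alamar blue resorufin fluorescence read after 5 days of differentiation, with compound present from day 0 and replenished at day 3. Primary hNPC spheres on laminin-coated plates, 37C; seven concentrations plus solvent control, fitted against DMSO.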

The nature of experiment [18]: CCTE_Mundy_HCI_iCellGluta_NOG_NeuriteLength: CCTE's Neurite Outgrowth Assay in iCellGluta cells for Neurite Length, Mundy Lab (AID 2284318; active = hit-call score of the fitted dose curve at least 0.9, where 1 is the maximum). The gist of the method: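 Automated high-content imaging of betaIII-tubulin (Alexa Fluor-488) and Hoechst-stained cells gave neurite length, normalized to the DMSO baseline.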
The nature of experiment [19]: CCTE_Deisenroth_5AR_NBTE_donor: CCTE's 5alpha-reductase NanoBRET Target Engagement Assay […], Deisenroth Lab (AID 2284319). The note with it: actives raise or lower the signal. In a few lines: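 Donor NanoLuc luminescence at 460-20 nm is the read-out, serving artifact detection. Transiently expressed SRD5A2-NanoLuc in HEK293T; 5 h total chemical exposure, testosterone tracer added for the final 2 h; fitting bidirectional relative to DMSO baseline.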
(BRET reads energy transfer from a luciferase to a nearby fluorophore.)

The nature of experiment [20]: CCTE_Deisenroth_5AR_NBTE_acceptor: CCTE's 5alpha-reductase NanoBRET Target Engagement Assay - Autofluorescence Screen, Deisenroth Lab (AID 2284321). The note with it: actives raise or lower the signal. In a few lines: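 Acceptor-channel fluorescence flags artifacts, with excitation fixed at 460 nm. Nominal 100 uM chemical samples were read in triplicate runs, and signal changes were fitted in both directions relative to DMSO.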

What is called AC50 is the concentration at which the activity in the assay is half-maximal.

Turning to `OCCCCO`, the outcome in experiment [1] was inactive.

As to `Nc1ncn[nH]1`, the result in experiment [2], in experiment [3], in [4] and in experiment [5] was inactive.

With `CCCCCCCCCCCCc1cccc(S(=O)(=O)O)c1`, the AC50 in [6] was 89.9 µM (active).

As to `OC(Cc1ccccc1Cl)(Cn1[nH]cnc1=S)C1(Cl)CC1` (stereo not drawn), the concentration at half-maximal activity (AC50) in experiment [7] was 43 µM (active); in experiment [8], 36 µM (active); in experiment [10], 17.5 µM (active); in experiment [11] it was 36.1 µM (active); in experiment [12], 0.507 µM (active); in experiment [13] it was 40.3 µM (active). In addition, the AC50 is 126 µM (active) in experiment [15] and 35.8 µM (active) in [17]. Also, the call in experiment [9], in experiment [14], in experiment [16] and in experiment [18] was inactive.

Consider `CS(=O)(=O)c1ccc(C(=O)C2C(=O)CCCC2=O)c(Cl)c1COCC(F)(F)F`, for which the outcome in [7], in experiment [8], in experiment [9], in [10], in [11] and in experiment [12] was inactive. In addition, the compound was classed as inactive in experiment [13], in [14], in experiment [15], in experiment [16] and in experiment [17]. Further, the AC50 in experiment [18] is 25 µM (active).

In the case of `O=S1OC[C@@H]2[C@H](CO1)[C@]1(Cl)C(Cl)=C(Cl)[C@@]2(Cl)C1(Cl)Cl` (stereo partly drawn), the result in experiment [7], in experiment [8], in [9], in experiment [10], in [11] and in [13] was inactive. Moreover, the compound was called inactive in [14], in [15], in experiment [16] and in experiment [17]. Moreover, the AC50 in experiment [12] was 0.789 µM (active).

As to `CC(C)[C@@H](Nc1ccc(C(F)(F)F)cc1Cl)C(=O)OC(C#N)c1cccc(Oc2ccccc2)c1` (stereo partly drawn), the call in experiment [7], in [8], in experiment [9], in experiment [11], in experiment [13] and in experiment [14] was inactive. The call in [15], in experiment [16], in experiment [17] and in experiment [18] was inactive. For the same compound, the AC50 is 1.92 µM (active) in experiment [10] and 3.8 µM (active) in experiment [12].

Consider `O=S1(=O)OC(c2cc(Br)c(O)c(Br)c2)(c2cc(Br)c(O)c(Br)c2)c2ccccc21`, for which, in experiment [6], the AC50 was 117 µM (active). The outcome in [19] and in experiment [20] was inactive.

Take `O=C(Nc1ccc(Br)cc1)c1cc(Br)cc(Br)c1O`: in experiment [6], the half-maximal activity concentration (AC50) was 118 µM (active) and 100 µM (active); the call was inactive.

With `CNC(=O)CSP(=O)(OC)OC`, the compound was classed as inactive in experiment [7], in [8], in [9], in experiment [10], in [11] and in [13]. In addition, the outcome in [14], in [15], in [16] and in experiment [17] was inactive.
